Article PMC11006913
Changes are numbered by the printed parent chain.

Key:
Assay in all cases: PBM; 200 nM protein, PBS
Details in all cases: dsDNA, one strand shown
[1] = target: HOXB4 (Homo sapiens, UniProt P17483 148-234)
[2] = target: HOXA4 (Homo sapiens, UniProt Q00056 201-287, W262R)
[3] = target: HOXA7 (Homo sapiens, UniProt P31268 116-202)
[4] = target: HOXB6 (Homo sapiens, UniProt P17509 132-218, K202E)
[5] = target: HOXA2 (Homo sapiens, UniProt O43364 129-215, R185T)
[6] = target: HOXA4 (Homo sapiens, UniProt Q00056 201-287, R217L)
HOXA4 (Homo sapiens, UniProt Q00056 201-287, R217L), sequence (Q00056 201-287 R217L): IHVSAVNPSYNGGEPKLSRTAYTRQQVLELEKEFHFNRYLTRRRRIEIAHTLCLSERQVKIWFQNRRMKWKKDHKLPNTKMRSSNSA

[7] = target: HOXB4 (Homo sapiens, UniProt P17483 148-234, V174I)
HOXB4 (Homo sapiens, UniProt P17483 148-234, V174I), sequence (P17483 148-234 V174I): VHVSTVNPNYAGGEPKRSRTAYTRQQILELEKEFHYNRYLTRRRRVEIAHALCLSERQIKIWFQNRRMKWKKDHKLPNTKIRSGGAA

[8] = target: HOXA2 (Homo sapiens, UniProt O43364 129-215, R185K)
HOXA2 (Homo sapiens, UniProt O43364 129-215, R185K), sequence (O43364 129-215 R185K): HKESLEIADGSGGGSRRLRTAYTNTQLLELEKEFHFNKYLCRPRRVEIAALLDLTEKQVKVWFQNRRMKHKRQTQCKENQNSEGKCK

[9] = target: HOXA4 (Homo sapiens, UniProt Q00056 201-287)
HOXA4 (Homo sapiens, UniProt Q00056 201-287), sequence (Q00056 201-287): as the sequence (Q00056 201-287 R217L) above, with L17R counted along it

[10] = target: HOXA2 (Homo sapiens, UniProt O43364 129-215, Y150S)
HOXA2 (Homo sapiens, UniProt O43364 129-215, Y150S), sequence (O43364 129-215 Y150S): as the sequence (O43364 129-215 R185K) above, with Y22S, K57R counted along it

[11] = target: HOXA7 (Homo sapiens, UniProt P31268 116-202, W177C)
HOXA7 (Homo sapiens, UniProt P31268 116-202, W177C), sequence (P31268 116-202 W177C): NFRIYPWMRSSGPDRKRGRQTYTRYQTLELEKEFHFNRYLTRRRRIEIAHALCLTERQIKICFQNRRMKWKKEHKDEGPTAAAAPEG

[12] = target: HOXA4 (Homo sapiens, UniProt Q00056 201-287, W262F)
HOXA4 (Homo sapiens, UniProt Q00056 201-287, W262F), sequence (Q00056 201-287 W262F): as the sequence (Q00056 201-287 R217L) above, with L17R, W62F counted along it

[13] = target: HOXA2 (Homo sapiens, UniProt O43364 129-215)
HOXA2 (Homo sapiens, UniProt O43364 129-215), sequence (O43364 129-215): as the sequence (O43364 129-215 R185K) above, with K57R counted along it

[14] = target: HOXB6 (Homo sapiens, UniProt P17509 132-218)
HOXB6 (Homo sapiens, UniProt P17509 132-218), sequence (P17509 132-218): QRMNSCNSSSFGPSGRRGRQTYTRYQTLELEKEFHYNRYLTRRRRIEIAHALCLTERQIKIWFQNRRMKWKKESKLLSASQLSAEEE

[15] = target: T1, VENTX (Homo sapiens, UniProt O95231 78-163, R121Q)
T1 sequence: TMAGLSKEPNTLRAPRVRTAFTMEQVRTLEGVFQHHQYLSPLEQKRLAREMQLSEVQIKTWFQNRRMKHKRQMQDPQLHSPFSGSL

[16] = target: T2, VENTX (Homo sapiens, UniProt O95231 78-163)
T2 sequence: T1 sequence with Q44R

[17] = target: T3, VENTX (Homo sapiens, UniProt O95231 78-163, Y115F)
T3 sequence: T1 sequence with Y38F, Q44R

[18] = target: VAX1 (Homo sapiens, UniProt Q5SQQ9 86-172)
VAX1 (Homo sapiens, UniProt Q5SQQ9 86-172), sequence (Q5SQQ9 86-172): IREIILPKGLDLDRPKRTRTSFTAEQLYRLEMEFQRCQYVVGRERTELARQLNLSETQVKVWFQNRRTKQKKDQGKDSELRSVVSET

[19] = target: VAX1 (Homo sapiens, UniProt Q5SQQ9 86-172, T142I)
VAX1 (Homo sapiens, UniProt Q5SQQ9 86-172, T142I), sequence (Q5SQQ9 86-172 T142I): as the sequence (Q5SQQ9 86-172) above, with T57I counted along it

[20] = target: VAX1 (Homo sapiens, UniProt Q5SQQ9 86-172, K157R)
VAX1 (Homo sapiens, UniProt Q5SQQ9 86-172, K157R), sequence (Q5SQQ9 86-172 K157R): as the sequence (Q5SQQ9 86-172) above, with K72R counted along it

HOXA2 (Homo sapiens, UniProt O43364 129-215, R185T), sequence (O43364 129-215 R185T): as the sequence (O43364 129-215 R185K) above, with K57T counted along it
HOXA7 (Homo sapiens, UniProt P31268 116-202), sequence (P31268 116-202): as the sequence (P31268 116-202 W177C) above, with C62W counted along it
HOXB6 (Homo sapiens, UniProt P17509 132-218, K202E), sequence (P17509 132-218 K202E): as the sequence (P17509 132-218) above, with K71E counted along it
HOXA4 (Homo sapiens, UniProt Q00056 201-287, W262R), sequence (Q00056 201-287 W262R): as the sequence (Q00056 201-287 R217L) above, with L17R, W62R counted along it
HOXB4 (Homo sapiens, UniProt P17483 148-234), sequence (P17483 148-234): as the sequence (P17483 148-234 V174I) above, with I27V counted along it

ACATTAAT
binding signal [1]: 13 upbm affinity estimate (log intensity, higher = more binding, comparable within an allelic series)
binding signal [2]: 10.6 upbm affinity estimate (log intensity, higher = more binding, comparable within an allelic series)
binding signal [3]: 11.6 upbm affinity estimate (log intensity, higher = more binding, comparable within an allelic series)
binding signal [4]: 10.1 upbm affinity estimate (log intensity, higher = more binding, comparable within an allelic series)
binding signal [5]: 12.3 upbm affinity estimate (log intensity, higher = more binding, comparable within an allelic series)
binding signal [6]: 12 upbm affinity estimate (log intensity, higher = more binding, comparable within an allelic series)
binding signal [7]: 13.6 upbm affinity estimate (log intensity, higher = more binding, comparable within an allelic series)
binding signal [8]: 13.2 upbm affinity estimate (log intensity, higher = more binding, comparable within an allelic series)
binding signal [9]: 13.6 upbm affinity estimate (log intensity, higher = more binding, comparable within an allelic series)
binding signal [10]: 11 upbm affinity estimate (log intensity, higher = more binding, comparable within an allelic series)
binding signal [11]: 8.92 upbm affinity estimate (log intensity, higher = more binding, comparable within an allelic series)
binding signal [12]: 11.4 upbm affinity estimate (log intensity, higher = more binding, comparable within an allelic series)
binding signal [13]: 12.1 upbm affinity estimate (log intensity, higher = more binding, comparable within an allelic series)
binding signal [14]: 12 upbm affinity estimate (log intensity, higher = more binding, comparable within an allelic series)

CGCCGCCG
binding signal [1]: 8.06 upbm affinity estimate (log intensity, higher = more binding, comparable within an allelic series)
binding signal [15]: 8.02 upbm affinity estimate (log intensity, higher = more binding, comparable within an allelic series)
binding signal [16]: 8.3 upbm affinity estimate (log intensity, higher = more binding, comparable within an allelic series)
binding signal [3]: 8.5 upbm affinity estimate (log intensity, higher = more binding, comparable within an allelic series)
binding signal [17]: 8.17 upbm affinity estimate (log intensity, higher = more binding, comparable within an allelic series)
binding signal [7]: 7.89 upbm affinity estimate (log intensity, higher = more binding, comparable within an allelic series)
binding signal [18]: 7.38 upbm affinity estimate (log intensity, higher = more binding, comparable within an allelic series)
binding signal [19]: 7.39 upbm affinity estimate (log intensity, higher = more binding, comparable within an allelic series)
binding signal [11]: 8.25 upbm affinity estimate (log intensity, higher = more binding, comparable within an allelic series)
binding signal [20]: 7.32 upbm affinity estimate (log intensity, higher = more binding, comparable within an allelic series)

GACCAGGC
binding signal [1]: 7.9 upbm affinity estimate (log intensity, higher = more binding, comparable within an allelic series)
binding signal [15]: 8.15 upbm affinity estimate (log intensity, higher = more binding, comparable within an allelic series)
binding signal [16]: 8.13 upbm affinity estimate (log intensity, higher = more binding, comparable within an allelic series)
binding signal [3]: 8.38 upbm affinity estimate (log intensity, higher = more binding, comparable within an allelic series)
binding signal [17]: 8.13 upbm affinity estimate (log intensity, higher = more binding, comparable within an allelic series)
binding signal [7]: 7.99 upbm affinity estimate (log intensity, higher = more binding, comparable within an allelic series)
binding signal [11]: 8.39 upbm affinity estimate (log intensity, higher = more binding, comparable within an allelic series)

CCCATTAA
binding signal [1]: 13 upbm affinity estimate (log intensity, higher = more binding, comparable within an allelic series)
binding signal [15]: 12.1 upbm affinity estimate (log intensity, higher = more binding, comparable within an allelic series)
binding signal [2]: 10.4 upbm affinity estimate (log intensity, higher = more binding, comparable within an allelic series)
binding signal [16]: 13.1 upbm affinity estimate (log intensity, higher = more binding, comparable within an allelic series)
binding signal [3]: 11.8 upbm affinity estimate (log intensity, higher = more binding, comparable within an allelic series)
binding signal [17]: 12 upbm affinity estimate (log intensity, higher = more binding, comparable within an allelic series)
binding signal [4]: 9.99 upbm affinity estimate (log intensity, higher = more binding, comparable within an allelic series)
binding signal [5]: 12.5 upbm affinity estimate (log intensity, higher = more binding, comparable within an allelic series)
binding signal [6]: 11.9 upbm affinity estimate (log intensity, higher = more binding, comparable within an allelic series)
binding signal [7]: 13.5 upbm affinity estimate (log intensity, higher = more binding, comparable within an allelic series)
binding signal [8]: 13.1 upbm affinity estimate (log intensity, higher = more binding, comparable within an allelic series)
binding signal [9]: 13.7 upbm affinity estimate (log intensity, higher = more binding, comparable within an allelic series)
binding signal [18]: 12.9 upbm affinity estimate (log intensity, higher = more binding, comparable within an allelic series)
binding signal [19]: 12.5 upbm affinity estimate (log intensity, higher = more binding, comparable within an allelic series)
binding signal [10]: 10.7 upbm affinity estimate (log intensity, higher = more binding, comparable within an allelic series)
binding signal [11]: 8.83 upbm affinity estimate (log intensity, higher = more binding, comparable within an allelic series)
binding signal [12]: 11.1 upbm affinity estimate (log intensity, higher = more binding, comparable within an allelic series)
binding signal [13]: 12.1 upbm affinity estimate (log intensity, higher = more binding, comparable within an allelic series)
binding signal [20]: 12.6 upbm affinity estimate (log intensity, higher = more binding, comparable within an allelic series)
binding signal [14]: 12.3 upbm affinity estimate (log intensity, higher = more binding, comparable within an allelic series)

GCTAATGA
binding signal [1]: 13.3 upbm affinity estimate (log intensity, higher = more binding, comparable within an allelic series)
binding signal [15]: 11.9 upbm affinity estimate (log intensity, higher = more binding, comparable within an allelic series)
binding signal [2]: 10.5 upbm affinity estimate (log intensity, higher = more binding, comparable within an allelic series)
binding signal [16]: 12.5 upbm affinity estimate (log intensity, higher = more binding, comparable within an allelic series)
binding signal [17]: 11.9 upbm affinity estimate (log intensity, higher = more binding, comparable within an allelic series)
binding signal [5]: 13.1 upbm affinity estimate (log intensity, higher = more binding, comparable within an allelic series)
binding signal [6]: 12.1 upbm affinity estimate (log intensity, higher = more binding, comparable within an allelic series)
binding signal [7]: 14 upbm affinity estimate (log intensity, higher = more binding, comparable within an allelic series)
binding signal [8]: 13.6 upbm affinity estimate (log intensity, higher = more binding, comparable within an allelic series)
binding signal [9]: 13.9 upbm affinity estimate (log intensity, higher = more binding, comparable within an allelic series)
binding signal [18]: 13.5 upbm affinity estimate (log intensity, higher = more binding, comparable within an allelic series)
binding signal [19]: 13.3 upbm affinity estimate (log intensity, higher = more binding, comparable within an allelic series)
binding signal [10]: 10.8 upbm affinity estimate (log intensity, higher = more binding, comparable within an allelic series)
binding signal [12]: 11.9 upbm affinity estimate (log intensity, higher = more binding, comparable within an allelic series)
binding signal [13]: 12.8 upbm affinity estimate (log intensity, higher = more binding, comparable within an allelic series)
binding signal [20]: 13.4 upbm affinity estimate (log intensity, higher = more binding, comparable within an allelic series)

CCCCCTCG
binding signal [1]: 7.86 upbm affinity estimate (log intensity, higher = more binding, comparable within an allelic series)
binding signal [5]: 7.09 upbm affinity estimate (log intensity, higher = more binding, comparable within an allelic series)
binding signal [7]: 7.85 upbm affinity estimate (log intensity, higher = more binding, comparable within an allelic series)
binding signal [8]: 10.2 upbm affinity estimate (log intensity, higher = more binding, comparable within an allelic series)
binding signal [10]: 10.3 upbm affinity estimate (log intensity, higher = more binding, comparable within an allelic series)
binding signal [13]: 7.14 upbm affinity estimate (log intensity, higher = more binding, comparable within an allelic series)

CTAATGAC
binding signal [1]: 13.2 upbm affinity estimate (log intensity, higher = more binding, comparable within an allelic series)
binding signal [15]: 11.9 upbm affinity estimate (log intensity, higher = more binding, comparable within an allelic series)
binding signal [2]: 10.6 upbm affinity estimate (log intensity, higher = more binding, comparable within an allelic series)
binding signal [16]: 12.5 upbm affinity estimate (log intensity, higher = more binding, comparable within an allelic series)
binding signal [17]: 11.9 upbm affinity estimate (log intensity, higher = more binding, comparable within an allelic series)
binding signal [5]: 13.1 upbm affinity estimate (log intensity, higher = more binding, comparable within an allelic series)
binding signal [6]: 12.1 upbm affinity estimate (log intensity, higher = more binding, comparable within an allelic series)
binding signal [7]: 13.9 upbm affinity estimate (log intensity, higher = more binding, comparable within an allelic series)
binding signal [8]: 13.7 upbm affinity estimate (log intensity, higher = more binding, comparable within an allelic series)
binding signal [9]: 13.9 upbm affinity estimate (log intensity, higher = more binding, comparable within an allelic series)
binding signal [18]: 13.3 upbm affinity estimate (log intensity, higher = more binding, comparable within an allelic series)
binding signal [19]: 13.2 upbm affinity estimate (log intensity, higher = more binding, comparable within an allelic series)
binding signal [10]: 10.9 upbm affinity estimate (log intensity, higher = more binding, comparable within an allelic series)
binding signal [12]: 12 upbm affinity estimate (log intensity, higher = more binding, comparable within an allelic series)
binding signal [13]: 12.9 upbm affinity estimate (log intensity, higher = more binding, comparable within an allelic series)
binding signal [20]: 13.2 upbm affinity estimate (log intensity, higher = more binding, comparable within an allelic series)

GCCGCTCC
binding signal [1]: 7.92 upbm affinity estimate (log intensity, higher = more binding, comparable within an allelic series)
binding signal [7]: 7.92 upbm affinity estimate (log intensity, higher = more binding, comparable within an allelic series)

TCATTAAA
binding signal [1]: 13.1 upbm affinity estimate (log intensity, higher = more binding, comparable within an allelic series)
binding signal [2]: 10.8 upbm affinity estimate (log intensity, higher = more binding, comparable within an allelic series)
binding signal [3]: 11.6 upbm affinity estimate (log intensity, higher = more binding, comparable within an allelic series)
binding signal [4]: 10.1 upbm affinity estimate (log intensity, higher = more binding, comparable within an allelic series)
binding signal [5]: 12.5 upbm affinity estimate (log intensity, higher = more binding, comparable within an allelic series)
binding signal [6]: 12.5 upbm affinity estimate (log intensity, higher = more binding, comparable within an allelic series)
binding signal [7]: 13.8 upbm affinity estimate (log intensity, higher = more binding, comparable within an allelic series)
binding signal [8]: 13.1 upbm affinity estimate (log intensity, higher = more binding, comparable within an allelic series)
binding signal [9]: 13.9 upbm affinity estimate (log intensity, higher = more binding, comparable within an allelic series)
binding signal [18]: 13 upbm affinity estimate (log intensity, higher = more binding, comparable within an allelic series)
binding signal [19]: 13 upbm affinity estimate (log intensity, higher = more binding, comparable within an allelic series)
binding signal [10]: 10.9 upbm affinity estimate (log intensity, higher = more binding, comparable within an allelic series)
binding signal [11]: 9 upbm affinity estimate (log intensity, higher = more binding, comparable within an allelic series)
binding signal [12]: 11.9 upbm affinity estimate (log intensity, higher = more binding, comparable within an allelic series)
binding signal [13]: 12.3 upbm affinity estimate (log intensity, higher = more binding, comparable within an allelic series)
binding signal [20]: 12.9 upbm affinity estimate (log intensity, higher = more binding, comparable within an allelic series)
binding signal [14]: 11.9 upbm affinity estimate (log intensity, higher = more binding, comparable within an allelic series)
